Data: PubChem BioAssay (NCI)
About 83,000 compounds went through this panel and 20% of them were active in at least one assay; those are over-represented in the sample as a whole.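 Single-dose data. Exposure time 48 hours. Values below 10 considered active.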 The source made the active and inactive calls.

These molecules were tested on HCT-15 colon (assay: NCI-60 one-dose screen, 48 h (100 = growth as untreated, 0 = no growth, -100 = all killed)). Conditions: 10 µM unless noted.

Row | SMILES | growth
1 | CCCCN1C=CCN(CCCC)C1 | 90.2% (inactive)
2 | Cc1nn(-c2ccccc2)c(Cl)c1/C=N\N=c1/sc2ccccc2n1C | 103% (inactive)
3 | COc1cc(CC(=O)n2ncc3ccc(N)cc32)cc(OC)c1OC | 88.2% (inactive)
4 | Cn1cc(-c2nc(-c3c[nH]c4c(Cl)nccc34)cs2)c2cc(Br)ccc21 | 66.5% (inactive)
5 | CCNc1nc2ccc(Nc3ccnc4cc(Cl)ccc34)cc2[nH]1 | 89.8% (inactive)
6 | Cc1ncc(C(=O)Nc2ccc(CN3CCN(C)CC3)c(C(F)(F)F)c2)cc1C#Cc1cnc(N)cc1C#N | -65.2% (active)
7 | COc1cc(/C=C\c2cc(/C=C\c3ccc(O)c(OC)c3)n(C(=O)COc3ccccc3)n2)ccc1O | 9.64% (active)
8 | C[C@H](c1nc2ccc(N)cc2[nH]1)[C@H]1CC[C@H]2[C@@H]3CCC4=CC(=O)CC[C@]4(C)[C@H]3CC[C@]12C | 67.8% (inactive)
9 | CC(c1ccccc1)C(C(=O)c1ccccc1)c1ccccc1 (centres undefined) | 107% (inactive)
10 | N#CC1=C(N)Oc2c(ccc3ccccc23)C1c1ccccc1Cl (centres undefined) | 10.7% (inactive)
11 | N#CC(C(=O)/C(=N/NC(=O)c1ccccc1O)C(C#N)c1ccccc1)c1ccccc1 (centres undefined) | 43.1% (inactive)
12 | C[C@@H](Nc1ncnc2ccc(-c3cnc(N)nc3)cc12)c1ccc(F)cc1 | 88.6% (inactive)
13 | Cc1cccc(C)c1N=c1oc2ccc(Cl)cc2nc1-c1ccccc1O | 89.4% (inactive)
14 | COc1cc(C2C3=C(COC3=O)N(CCO)c3cc4c(cc32)CCC4)cc(OC)c1OC (centres undefined) | 10.9% (inactive)
15 | COc1cc2cc(Oc3cccc(NC(=O)Nc4cc(C(F)(F)F)cc(C(F)(F)F)c4)c3)c(C)nc2cc1OC | 2.75% (active)
16 | Cc1cc(Cl)nc(N(CCNc2ccnc3cc(Cl)ccc23)Cc2ccccn2)n1 | 48.7% (inactive)
17 | COc1ccc(C(=O)c2cc(OC)c(OC)c(OC)c2)cc1O | 3.56% (active)
18 | N#C/C(=C\c1ccc([N+](=O)[O-])s1)c1nc2cc(Br)ccc2s1 | -52.1% (active)
19 | Brc1ccc2[nH]cc(-c3cncn3CCc3ccccc3)c2c1 | 52.8% (inactive)

Row | SMILES | growth
20 | Cc1c(C)c([N+](=O)[O-])c(C)c([N+](=O)[O-])c1C | 108% (inactive)
21 | COc1ccc(C(=O)CC#N)cc1 | 112% (inactive)
22 | O=C(/C=C/c1c(-c2ccc(Cl)cc2)nn(-c2ccccc2)c1C(F)(F)F)c1ccc(Cl)cc1 | 77.7% (inactive)
23 | Cc1ccc(NS(=O)(=O)c2ccc(-c3cnc(C4CC4)o3)cc2)cc1C(F)(F)F | 35.2% (inactive)
24 | CC(C)c1ccc(Nc2ccc3c(OCCCN4CCN(C)CC4)cccc3n2)cc1 | -35.9% (active)
25 | CCN(c1ccccc1)S(=O)(=O)c1cc([N+](=O)[O-])ccc1Cl | 75.7% (inactive)
26 | C=C1C(=O)O[C@H]2[C@H]1CC/C(CNS(=O)(=O)c1cccc3ccccc13)=C\CC[C@@]1(C)O[C@@H]21 | -25% (active)
27 | COc1cc(C(=O)Nc2cc3c(cc2Oc2cc(C)cc(C)c2)C(=O)N(C)[C@@H](CC(=O)N(C)O)C(=O)N3)c(Br)c(OC)c1OC | -16.2% (active)
28 | Cc1c2cc[nH]c(=O)c2c(C)c2c1[nH]c1cc(OCCN3CCN(C)CC3)ccc12 | 10.1% (inactive)
29 | Cn1cc(-c2csc(-c3c[nH]c4ccccc34)n2)c2ccnc(Cl)c21 | -8.86% (active)
30 | COc1ccc2nc(-c3ccc(-c4noc(-c5cc(OC)c(OC)c(OC)c5)n4)cc3)[nH]c2c1 | 30.2% (inactive)
31 | Cn1cc(-c2nc(-c3c[nH]c4c(Cl)nccc34)cs2)c2cc(F)ccc21 | 99.2% (inactive)
32 | O=C1NN(C(=O)c2ccccc2)C(c2ccc(Cl)c(Cl)c2)=C/C1=C\c1ccc([N+](=O)[O-])cc1 | 71.8% (inactive)
33 | COc1ccc(OC)c(CCn2cncc2-c2c[nH]c3ccccc23)c1 | 71.4% (inactive)
34 | N#Cc1c(-c2cccc([N+](=O)[O-])c2)nc(SCC(=O)c2ccc(Cl)cc2)[nH]c1=O | 103% (inactive)
35 | COC(=O)c1ccc2c(c1)[n+](=O)c(C(C)=O)c(C(F)(F)F)n2[O-] | -77.5% (active)
36 | C#Cc1cccc(NC(=O)Nc2cccc(NC(=O)CCl)c2)c1 | -56.5% [8.25 µM] (active)
37 | Cc1nc2sccn2c1-c1cn2ccsc2n1 | 70.3% (inactive)

Each molecule was assayed on HT29 colon in the same assay as above. Conditions: 10 µM unless noted.

Row | SMILES | growth
38 | CCCCN1C=CCN(CCCC)C1 | 49.2% (inactive)
39 | Cc1nn(-c2ccccc2)c(Cl)c1/C=N\N=c1/sc2ccccc2n1C | 93.3% (inactive)
40 | COc1cc(CC(=O)n2ncc3ccc(N)cc32)cc(OC)c1OC | 109% (inactive)
41 | Cn1cc(-c2nc(-c3c[nH]c4c(Cl)nccc34)cs2)c2cc(Br)ccc21 | 74.9% (inactive)
42 | CCNc1nc2ccc(Nc3ccnc4cc(Cl)ccc34)cc2[nH]1 | 51.1% (inactive)
43 | Cc1ncc(C(=O)Nc2ccc(CN3CCN(C)CC3)c(C(F)(F)F)c2)cc1C#Cc1cnc(N)cc1C#N | -86.2% (active)
44 | COc1cc(/C=C\c2cc(/C=C\c3ccc(O)c(OC)c3)n(C(=O)COc3ccccc3)n2)ccc1O | -33.2% (active)
45 | C[C@H](c1nc2ccc(N)cc2[nH]1)[C@H]1CC[C@H]2[C@@H]3CCC4=CC(=O)CC[C@]4(C)[C@H]3CC[C@]12C | 51.8% (inactive)
46 | CC(c1ccccc1)C(C(=O)c1ccccc1)c1ccccc1 (centres undefined) | 75.4% (inactive)
47 | N#CC1=C(N)Oc2c(ccc3ccccc23)C1c1ccccc1Cl (centres undefined) | 70% (inactive)
48 | N#CC(C(=O)/C(=N/NC(=O)c1ccccc1O)C(C#N)c1ccccc1)c1ccccc1 (centres undefined) | 101% (inactive)
49 | C[C@@H](Nc1ncnc2ccc(-c3cnc(N)nc3)cc12)c1ccc(F)cc1 | 84.9% (inactive)
50 | Cc1cccc(C)c1N=c1oc2ccc(Cl)cc2nc1-c1ccccc1O | 80.5% (inactive)
51 | COc1cc(C2C3=C(COC3=O)N(CCO)c3cc4c(cc32)CCC4)cc(OC)c1OC (centres undefined) | 2.19% (active)
52 | COc1cc2cc(Oc3cccc(NC(=O)Nc4cc(C(F)(F)F)cc(C(F)(F)F)c4)c3)c(C)nc2cc1OC | 4.89% (active)
53 | Cc1cc(Cl)nc(N(CCNc2ccnc3cc(Cl)ccc23)Cc2ccccn2)n1 | 24.7% (inactive)
54 | COc1ccc(C(=O)c2cc(OC)c(OC)c(OC)c2)cc1O | 14.7% (inactive)
55 | N#C/C(=C\c1ccc([N+](=O)[O-])s1)c1nc2cc(Br)ccc2s1 | 21.8% (inactive)
56 | Brc1ccc2[nH]cc(-c3cncn3CCc3ccccc3)c2c1 | 65.6% (inactive)

Row | SMILES | growth
57 | Cc1c(C)c([N+](=O)[O-])c(C)c([N+](=O)[O-])c1C | 93.5% (inactive)
58 | COc1ccc(C(=O)CC#N)cc1 | 126% (inactive)
59 | O=C(/C=C/c1c(-c2ccc(Cl)cc2)nn(-c2ccccc2)c1C(F)(F)F)c1ccc(Cl)cc1 | 89.9% (inactive)
60 | Cc1ccc(NS(=O)(=O)c2ccc(-c3cnc(C4CC4)o3)cc2)cc1C(F)(F)F | 28.5% (inactive)
61 | CC(C)c1ccc(Nc2ccc3c(OCCCN4CCN(C)CC4)cccc3n2)cc1 | -50.3% (active)
62 | CCN(c1ccccc1)S(=O)(=O)c1cc([N+](=O)[O-])ccc1Cl | 63% (inactive)
63 | C=C1C(=O)O[C@H]2[C@H]1CC/C(CNS(=O)(=O)c1cccc3ccccc13)=C\CC[C@@]1(C)O[C@@H]21 | -3.2% (active)
64 | COc1cc(C(=O)Nc2cc3c(cc2Oc2cc(C)cc(C)c2)C(=O)N(C)[C@@H](CC(=O)N(C)O)C(=O)N3)c(Br)c(OC)c1OC | -14.5% (active)
65 | Cc1c2cc[nH]c(=O)c2c(C)c2c1[nH]c1cc(OCCN3CCN(C)CC3)ccc12 | -7.17% (active)
66 | Cn1cc(-c2csc(-c3c[nH]c4ccccc34)n2)c2ccnc(Cl)c21 | 27.9% (inactive)
67 | COc1ccc2nc(-c3ccc(-c4noc(-c5cc(OC)c(OC)c(OC)c5)n4)cc3)[nH]c2c1 | 20.2% (inactive)
68 | Cn1cc(-c2nc(-c3c[nH]c4c(Cl)nccc34)cs2)c2cc(F)ccc21 | 87.8% (inactive)
69 | O=C1NN(C(=O)c2ccccc2)C(c2ccc(Cl)c(Cl)c2)=C/C1=C\c1ccc([N+](=O)[O-])cc1 | 101% (inactive)
70 | COc1ccc(OC)c(CCn2cncc2-c2c[nH]c3ccccc23)c1 | 86.6% (inactive)
71 | N#Cc1c(-c2cccc([N+](=O)[O-])c2)nc(SCC(=O)c2ccc(Cl)cc2)[nH]c1=O | 105% (inactive)
72 | COC(=O)c1ccc2c(c1)[n+](=O)c(C(C)=O)c(C(F)(F)F)n2[O-] | -56% (active)
73 | C#Cc1cccc(NC(=O)Nc2cccc(NC(=O)CCl)c2)c1 | 18% [8.25 µM] (inactive)
74 | Cc1nc2sccn2c1-c1cn2ccsc2n1 | 99.3% (inactive)
